UBC13 inh: inhibitors of human UBC13 polyubiquitin chain formation | AID 485273 | TR-FRET | P61088 | 330,000 tested, 0.47% active | inhibition, % at 20 µM; in the data active means inhibition above about 45%, passing the limit was not always enough; inconclusive means no clear call, values can overlap the other calls
Target sequence (P61088 whole entry, looked up): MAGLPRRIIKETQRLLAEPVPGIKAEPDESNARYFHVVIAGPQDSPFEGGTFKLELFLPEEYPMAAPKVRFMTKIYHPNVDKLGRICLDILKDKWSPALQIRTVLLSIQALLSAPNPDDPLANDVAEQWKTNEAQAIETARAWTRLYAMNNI
DNA FID counter: counter-screen for HCV NS3 helicase inhibitors: DNA intercalator displacement; 290,000 tested, 0.17% active; inhibition, % at 7.9 µM; AID 1845; DNA fluorescent intercalator displacement, fluorescence; in the data active means inhibition above about 37%;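 further: higher means more ethidium bromide displaced from hairpin DNA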
RAD54 inh: RAD54 (human) branch migration inhibition | Q92698 | 360,000 tested, 0.14% active | RAD54 Holliday junction branch migration, FAM/BHQ fluorescence | inhibition, % at 10.4 µM;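 active means mean normalized replicate activity at least 40 and at least half of replicates scoring 40 or more; inconclusive means only one of the two criteria met; inactive means mean below 40 and under half of replicates reaching 40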;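 further: inhibitors cause a drop in the FAM fluorescence signal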
MIN6 prolif: MIN6 beta-cell proliferation induction. MIN6 cells proliferation, ATPlite luminescence, 48 h; cells starved in 0.2% serum; 100% = growth in 10% serum. proliferation, % at 10 µM. 330,000 tested, 0.29% active. AID 2380;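 active means compounds whose signal lies at least 3.5 SD above the mean of all wells on their plate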
RAD52 anneal inh: blocks human RAD52 DNA annealing; 360,000 tested, 0.46% active; inhibition, % at 18.7 µM; recombinant RAD52 DNA annealing, FRET fluorescence; AID 651710;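 active means every replicate showing at least 50% inhibition; inconclusive means mean inhibition at least 50% but not in every replicate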
PREPL inh: human PREPL enzyme inhibition | AID 2751 | Q4J6C6 | 320,000 tested, 0.68% active | recombinant PREPL, fluorescence polarization activity-based probe | inhibition, % at 5.96 µM; in the data active means inhibition above about 43%
Casp3 UBC13 ctr: caspase-3 inhibition (UBC13 counter-screen); shares compounds with UBC13 inh; Recombinant caspase-3, Caspase-Glo 3/7 luminescence, 60 min; inhibition, % at 20 µM; 1,400 tested, 4% active;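 active means mean inhibition across replicates above about 26%, limit read from the data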
Target sequence (P42574 whole entry, looked up): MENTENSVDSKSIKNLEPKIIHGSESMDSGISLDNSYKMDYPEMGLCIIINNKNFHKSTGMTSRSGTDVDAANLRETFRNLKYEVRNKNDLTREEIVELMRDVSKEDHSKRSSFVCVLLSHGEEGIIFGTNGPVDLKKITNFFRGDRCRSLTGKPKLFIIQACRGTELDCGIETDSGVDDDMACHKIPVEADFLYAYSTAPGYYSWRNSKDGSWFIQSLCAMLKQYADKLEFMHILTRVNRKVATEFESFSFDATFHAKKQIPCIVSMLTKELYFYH
UBC13 conf: human UBC13 polyubiquitin inhibition, confirmed; shares compounds with UBC13 inh; 1,400 tested, 68% active; AID 488859; UBC13 polyubiquitination, TR-FRET, biochemical; inhibition, % at 10 µM; in the data active means inhibition above about 45%; inconclusive means no clear call, values can overlap the other calls
DNA binding: DNA binding artifact in Rad54 counter-screen | Acridine orange-DNA displacement, fluorescence polarization, 20 min | 460 tested, 8% active | AC50, µM (highest dose often 35 µM) | shares compounds with RAD54 inh;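 active means signal drop giving an AC50 within twice the top valid tested concentration of each sample, actives reach about 35 µM in these data; inactive means activity opposite to expected, plus the rest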;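 further: polarization loss reports compound binding to salmon sperm DNA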
DNA binder FP: counter-screen for RAD52 inhibitors: DNA binding compounds. AC50, µM. Salmon sperm DNA/acridine orange FP displacement. 1,000 tested, 8% active. shares compounds with RAD52 anneal inh;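 active means fitted half-maximal concentration for signal loss at or below twice the highest dose tested, in every separate run, actives reach about 64 µM in these data; inconclusive means runs disagree, or flat partial signal loss, or poor fit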
Large screens that a line does not name were inactive (follow-up assays come after a bar, where shown); ! = not confirmed by another sample. Shown are actives, neighbours in structure and some others; about 1.3% of the full set was active somewhere.

C[C@@H]1CCCCO[C@H](CN(C)Cc2ccc(C(F)(F)F)cc2)[C@@H](C)CN([C@@H](C)CO)C(=O)c2cc(NS(=O)(=O)c3ccc(Cl)cc3)ccc2O1	none (no result: UBC13 inh, DNA FID counter, MIN6 prolif, PREPL inh)
NCCCCc1ccc2ccc3cccc4ccc1c2c34	UBC13 inh 48.9, RAD52 anneal inh 52.7 (no result: DNA FID counter, PREPL inh) | Casp3 UBC13 ctr inactive | UBC13 conf 84.9 | DNA binder FP inactive
CCOC(=O)c1c(S(=O)(=O)NCC(=O)Nc2cc(C)ccc2OC)c(C)n(C)c1C	none
NC1=NC[C@@H](Cc2ccc(O)cc2)N1CCc1cccc2ccccc12	none (no result: DNA FID counter)
CN1CCc2c(sc(/N=C/c3c[nH]c4ccccc34)c2C(N)=O)C1	UBC13 inh 85 | Casp3 UBC13 ctr inactive | UBC13 conf inactive
C[C@@H]1CN([C@@H](C)CO)C(=O)c2cc(NC(=O)CCC(F)(F)F)ccc2O[C@@H]1CN(C)S(=O)(=O)c1ccccc1	none (no result: UBC13 inh, DNA FID counter, MIN6 prolif, PREPL inh)
COc1ccc2[nH]cc(CCNC(=O)Nc3ccccc3)c2c1	UBC13 inh 52 | Casp3 UBC13 ctr inactive | UBC13 conf inactive
C[C@@H]1CN([C@@H](C)CO)C(=O)c2cc(NC(=O)Cc3ccccc3)ccc2O[C@@H](C)CCCCO[C@@H]1CN(C)Cc1ccc(C(=O)O)cc1	none (no result: UBC13 inh, DNA FID counter, MIN6 prolif, PREPL inh)
CCC1(CC)Cc2ccccc2-c2[nH]c(=S)[nH]c(=O)c21	UBC13 inh 59 (no result: DNA FID counter, RAD54 inh) | Casp3 UBC13 ctr inactive | UBC13 conf inactive
COCC(=O)O[C@]1(CCN(C)CCCc2nc3ccccc3[nH]2)CCc2cc(F)ccc2[C@@H]1C(C)C	UBC13 inh 66.7, RAD52 anneal inh 54.3 (no result: DNA FID counter) | Casp3 UBC13 ctr inactive | UBC13 conf 60.2 | DNA binder FP inactive
C[C@@H]1CN([C@@H](C)CO)C(=O)c2cccc(NC(=O)CCCCCC(=O)Nc3ccccc3N)c2O[C@@H]1CN(C)C(=O)Nc1ccc(C(F)(F)F)cc1	none (no result: UBC13 inh, DNA FID counter, RAD54 inh, MIN6 prolif, PREPL inh)
C/C=C/c1ccc([C@@H]2[C@@H](CO)N(C(=O)CN(C)C)C23CN(C(=O)C2CCC2)C3)cc1	none (no result: UBC13 inh, DNA FID counter, RAD54 inh, MIN6 prolif, PREPL inh)
NC1=NC[C@H](c2ccccc2)N1CCc1cc(C(F)(F)F)cc(C(F)(F)F)c1	UBC13 inh 80 (no result: DNA FID counter) | Casp3 UBC13 ctr inactive | UBC13 conf 53
Cc1ccc(C)c(N2CCN(CCCNC(=O)CCC(=O)N3CCOc4ccc(Cl)cc43)CC2)c1	UBC13 inh 60 (no result: RAD54 inh) | Casp3 UBC13 ctr inactive | UBC13 conf 80
Cc1ccc2nc(-c3ccc(NC(=S)NC4CC(C)(C)NC(C)(C)C4)cc3)sc2c1	UBC13 inh 91.2, RAD52 anneal inh 94.9 | Casp3 UBC13 ctr inactive | UBC13 conf 96.1 | DNA binder FP inactive
COc1ccc(CN(C)C[C@@H]2Oc3ccc(NC(=O)Nc4ccc(OC)cc4)cc3C(=O)N([C@H](C)CO)C[C@@H]2C)cc1	none (no result: UBC13 inh, DNA FID counter, MIN6 prolif, PREPL inh)
CN(C)C(=O)C[C@@H]1CC[C@H](NC(=O)C2CC2)[C@H](CO)O1	none (no result: UBC13 inh, DNA FID counter, MIN6 prolif, PREPL inh)
CC(C)C[C@H]1CN=C(Nc2ccccc2)N1CC1CCC(C(C)(C)C)CC1 (stereo not given in full)	UBC13 inh 87 (no result: DNA FID counter, RAD52 anneal inh) | Casp3 UBC13 ctr inactive | UBC13 conf 73

High-throughput results: PubChem, several laboratories
